Source: PubChem BioAssay AID1159580 (chemical genetic matrix, 2015)
Several values for one entry are separate records, joined by “and”; a condition that tells them apart may be missing. Equal values may be shown once. In all, about 5,500 compounds went through this assay and about 2,000 (36%) were called active. Not shown: some 18% with an inconclusive outcome. Rule as the data show it: active = normalized growth mostly below about 0.91 (no sharp cut-off); inconclusive = no clear call, values can overlap the other calls; inactive = mostly above about 0.92. The list shows a part of the results.

Test: chemical genetic growth profiling, strain panel (AID 1159580);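 also: tested at 20 µM; growth read once vehicle control cultures reached saturation at 30 °C; 1 = growth at the plate median or of vehicle wells; lower values mean less growth of the strain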
Conditions: S. cerevisiae deletion strains, growth OD

Measured: normalized growth

CC(C)Nc1nc(Cl)nc(NC(C)C)n1
inactive: locus YAL013W, strain DEP1, stronger effect = lower value 1.01 | locus YAL021C, strain ccr4, stronger effect = lower value 1 | locus YAL026C, strain drs2, stronger effect = lower value 0.996 | locus YAL030W, strain snc1, stronger effect = lower value 0.998 | locus YBL061C, strain skt5, stronger effect = lower value 0.996 | locus YBR009C, strain hhf1, stronger effect = lower value 1 | locus YBR021W, strain FUR4, stronger effect = lower value 1.01 | locus YBR023C, strain chs3, stronger effect = lower value 0.992 | locus YBR171W, strain sec66, stronger effect = lower value 0.995 | locus YBR229C, strain ROT2, stronger effect = lower value 0.993 | locus YBR231C, strain swc5, stronger effect = lower value 0.996 | locus YBR279W, strain paf1, stronger effect = lower value 0.994 | locus YCL011C, strain gbp2, stronger effect = lower value 0.992 | locus YCL016C, strain dcc1, stronger effect = lower value 1 | locus YCL029C, strain bik1, stronger effect = lower value 1.01 | locus YCL061C, strain MRC1, stronger effect = lower value 0.987 | locus YCL069W, strain vba3, stronger effect = lower value 1.01 | locus YCR088W, strain abp1, stronger effect = lower value 0.992 | locus YDL005C, strain med2, stronger effect = lower value 0.998 | locus YDL035C, strain GPR1, stronger effect = lower value 1.01 | locus YDL040C, strain nat1, stronger effect = lower value 0.999 | locus YDL074C, strain BRE1, stronger effect = lower value 1.01 | locus YDL101C, strain DUN1, stronger effect = lower value 1.01 | locus YDL134C, strain PPH21, stronger effect = lower value 1.01 | locus YDL185W, strain tfp1, stronger effect = lower value 1.01 | locus YDL192W, strain arf1, stronger effect = lower value 1 | locus YDR001C, strain nth1, stronger effect = lower value 1 | locus YDR069C, strain doa4, stronger effect = lower value 1.01 | locus YDR101C, strain arx1, stronger effect = lower value 0.996 | locus YDR137W, strain rgp1, stronger effect = lower value 0.953 | locus YDR150W, strain NUM1, stronger effect = lower value 1 | locus YDR159W, strain sac3, stronger effect = lower value 1.03 | locus YDR162C, strain NBP2, stronger effect = lower value 1.01 | locus YDR195W, strain ref2 0.969 | locus YDR297W, strain sur2, stronger effect = lower value 1 | locus YDR318W, strain mcm21, stronger effect = lower value 1.02 | locus YDR334W, strain swr1, stronger effect = lower value 0.995 | locus YDR335W, strain msn5, stronger effect = lower value 1 | locus YDR388W, stronger effect = lower value 1.01 | locus YDR392W, strain spt3, stronger effect = lower value 0.996 | locus YDR502C, strain sam2, stronger effect = lower value 1.01 | locus YEL003W, strain gim4, stronger effect = lower value 1 | locus YEL037C, strain rad23, stronger effect = lower value 1.01 | locus YEL061C, strain CIN8 (second series), stronger effect = lower value 1 | locus YEL061C, strain CIN8, stronger effect = lower value 1.01 | locus YER015W, strain faa2, stronger effect = lower value 1 | locus YER016W, strain bim1, stronger effect = lower value 1 | locus YER110C, stronger effect = lower value 1.01 | locus YER111C, strain swi4, stronger effect = lower value 0.994 | locus YER155C, strain BEM2 (second series), stronger effect = lower value 0.992 | locus YER155C, strain BEM2, stronger effect = lower value 1.01 | locus YER167W, strain BCK2, stronger effect = lower value 1.01 | locus YFR010W, strain ubp6, stronger effect = lower value 1.01 | locus YGL078C, strain dbp3, stronger effect = lower value 1.02 | locus YGL086W, strain mad1, stronger effect = lower value 1.01 | locus YGL167C, strain pmr1, stronger effect = lower value 0.998 | locus YGL173C, strain kem1, stronger effect = lower value 0.996 | locus YGL227W, strain vid30, stronger effect = lower value 0.988 | locus YGL240W, strain doc1, stronger effect = lower value 0.99 | locus YGL248W, strain PDE1, stronger effect = lower value 1.01 | locus YGL253W, strain hxk2, stronger effect = lower value 0.999 | locus YGR078C, strain PAC10, stronger effect = lower value 0.997 | locus YGR135W, strain pre9, stronger effect = lower value 0.997 | locus YGR229C, strain SMI1, stronger effect = lower value 1 | locus YGR252W, strain gcn5, stronger effect = lower value 0.983 | locus YHR013C, strain ard1, stronger effect = lower value 1 | locus YHR027C, strain rpn1, stronger effect = lower value 0.994 | locus YHR030C, strain SLT2, stronger effect = lower value 0.979 | locus YHR079C, strain IRE1 (second series), stronger effect = lower value 1.02 | locus YHR079C, strain IRE1, stronger effect = lower value 0.978 | locus YHR094C, strain hxt1, stronger effect = lower value 1.01 | locus YHR129C, strain ARP1, stronger effect = lower value 1.01 | locus YHR142W, strain chs7, stronger effect = lower value 0.995 | locus YHR200W, strain rpn10, stronger effect = lower value 1.01 | locus YIL066C, strain RNR3, stronger effect = lower value 1.02 | locus YIL073C, strain SPO22, stronger effect = lower value 1.07 | locus YIL125W, strain kgd1, stronger effect = lower value 1 | locus YIR030C, strain dcg1, stronger effect = lower value 1.02 | locus YJL092W, strain hpr5, stronger effect = lower value 0.995 | locus YJL095W, strain BCK1 (second series), stronger effect = lower value 1 | locus YJL095W, strain BCK1, stronger effect = lower value 0.987 and 0.984 | locus YJL115W, strain asf1, stronger effect = lower value 0.986 | locus YJL129C, strain trk1, stronger effect = lower value 0.997 | locus YJL134W, strain LCB3, stronger effect = lower value 0.993 | locus YJL154C, strain vps35, stronger effect = lower value 1 | locus YJL164C, strain tpk1, stronger effect = lower value 1.01 | locus YJL166W, strain qcr8, stronger effect = lower value 1 | locus YJL168C, strain set2, stronger effect = lower value 1.01 | locus YJL187C, strain SWE1 (second series), stronger effect = lower value 1.01 | locus YJL187C, strain SWE1, stronger effect = lower value 1.01 | locus YJR043C, strain POL32, stronger effect = lower value 1.01 | locus YJR066W, strain TOR1, stronger effect = lower value 0.928
